# In PMC5540273 (PLoS ONE, 2017):
# What was measured:
# Details in all cases: concentration: 1 μM, replicates: in singlicate; n = 1
# CSF1R = test system: CSF1R
# CSK = test system: CSK
# CSNK1A1L = test system: CSNK1A1L
# CSNK1A1 = test system: CSNK1A1
# CSNK1D = test system: CSNK1D
# CSNK1E = test system: CSNK1E
# CSNK1G1 = test system: CSNK1G1
# CSNK1G2 = test system: CSNK1G2
# CSNK1G3 = test system: CSNK1G3
# CSNK2A1 = test system: CSNK2A1
# 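Also: KINOMEscan kinase panel screen.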
SMILES,%Inh (CSF1R) [%],%Inh (CSK) [%],%Inh (CSNK1A1L) [%],%Inh (CSNK1A1) [%],%Inh (CSNK1D) [%],%Inh (CSNK1E) [%],%Inh (CSNK1G1) [%],%Inh (CSNK1G2) [%],%Inh (CSNK1G3) [%],%Inh (CSNK2A1) [%]
Nc1nc(N)c2nc(-c3ccccc3)[nH]c2n1 [SKF-12778],2,0,0,52,26,25,18,32,30,14
CCC(=O)c1c(-c2ccccc2)c2cc(Cl)ccc2c(=O)n1Cc1cc(C(=O)NC2CC2)n(C)n1,9,0,0,11,0,0,0,0,0,0
COc1ccc(-n2cnc3c(N)ncnc32)cc1 [SKF-97236],0,4,7,33,42,34,13,11,6,12
Cc1cccc(-c2cc(-c3c[nH]nc3-c3ccccn3)ccn2)c1 [GW679395],53,0,2,0,25,10,8,0,6,0
